From PubChem
IL1B secr inh: inhibitors of inflammasome signaling (IL-1 beta secretion); THP-1 LPS/ATP IL-1B secretion, AlphaLISA, 16 h; stronger effect = lower value; activity change, % at 57.5 µM; actives 4.7% (n = 360,000); in the data active = activity change below about -50%; inconclusive = mostly about -30% to -49%
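Secreted IL-1B measured by AlphaLISA bead assay after 16 h compound exposure of THP-1 cells; compounds (final up to 57.5 uM) added 1 h before LPS (250 ng/mL) and ATP (1.25 mM) stimulation; lower signal means less secretion.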
TDP1 block: inhibitors of human tyrosyl-DNA phosphodiesterase TDP1. recombinant TDP1, AlphaScreen DNA substrate cleavage. actives 0.28% (n = 350,000). Q9NUW8. AID 485290. Potency, µM (top dose mostly 130 µM), hits mostly inhibitors; also: nearly all actives have a fitted effect of over 40% in size
Target sequence (Q9NUW8 whole entry, looked up): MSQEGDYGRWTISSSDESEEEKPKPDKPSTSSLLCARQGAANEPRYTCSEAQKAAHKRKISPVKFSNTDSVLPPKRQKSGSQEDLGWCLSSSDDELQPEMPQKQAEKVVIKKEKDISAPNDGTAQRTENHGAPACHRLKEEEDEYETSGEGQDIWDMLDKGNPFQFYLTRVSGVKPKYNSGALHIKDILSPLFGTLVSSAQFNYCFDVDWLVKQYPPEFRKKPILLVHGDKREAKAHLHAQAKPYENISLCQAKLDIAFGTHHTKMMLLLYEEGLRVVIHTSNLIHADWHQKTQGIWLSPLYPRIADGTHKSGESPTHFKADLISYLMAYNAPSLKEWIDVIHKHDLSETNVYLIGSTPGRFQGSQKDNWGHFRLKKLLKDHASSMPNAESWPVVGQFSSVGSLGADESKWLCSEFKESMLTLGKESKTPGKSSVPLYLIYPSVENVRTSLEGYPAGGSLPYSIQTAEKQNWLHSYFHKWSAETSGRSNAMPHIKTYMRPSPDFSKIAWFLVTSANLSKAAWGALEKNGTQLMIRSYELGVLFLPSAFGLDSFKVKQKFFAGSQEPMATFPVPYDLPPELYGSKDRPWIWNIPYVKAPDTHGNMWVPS
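AlphaScreen read-out: signal falls as enzyme removes the 3' tyrosine-FITC from a 5'-biotinylated DNA oligo (15 nM, 5 min, RT). Enzyme was E. coli-made recombinant Tdp1 at 1 nM, exposed to compound for 15 min beforehand; beads 10 ug/ml, 10 min.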
TGFb SMAD3 inh: blocks TGF-b signaling; HepG2 CAGA-GFP TGF-b/SMAD3 reporter, GFP fluorescence, 18 h; TGF-beta stimulated, 500 pg/mL final; Potency, µM (highest dose often 46.1 µM), actives largely listed as inhibitors; actives 1.2% (n = 410,000); AID 588855; also: nearly all actives have a fitted effect of over 65% in size
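Inhibition of TGF-beta-driven CAGA-GFP reporter expression in HEPG2 cells is measured by cellular GFP fluorescence after 18 h stimulation with 500 pg/mL recombinant TGF-beta in 1% FBS medium at 37 degrees C.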
TDP1 cell noCPT: qHTS for Inhibitors of human tyrosyl-DNA phosphodiesterase 1 (TDP1): qHTS in cells in absence of CPT; DT40 Tdp1-/- hTDP1 cells, no CPT, ATP luminescence, 48 h; Potency, µM (top dose mostly 46.2 µM), hits mostly inhibitors; actives 15% (n = 420,000); AID 686978, 2013; also: nearly all actives have a fitted effect of over 55% in size
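Readout: luminescence from CellTiter-Glo after 30 min in the dark at RT. Cells: DT40 Tdp1-/- with stable hTDP1, 400/well. Exposure: compounds alone, ≥48 hr, 37 °C.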
TDP1 cell CPT: growth inhibition of DT40 Tdp1-/-;hTDP1 cells with camptothecin (screen for TDP1 inhibitors); AID 686979; actives 12% (n = 420,000); Potency, µM (top dose mostly 46.2 µM), actives largely listed as inhibitors; chicken DT40 Tdp1-/-;hTDP1 cells + 20 nM CPT, ATP luminescence, 48 h; also: nearly all actives have a fitted effect of over 55% in size
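Chicken DT40 Tdp1-/- cells complemented with human TDP1, 400 cells/well, exposed to compounds plus 20 nM camptothecin for at least 48 h at 37 C; viability read as ATP content by CellTiter-Glo luminescence.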
HepG2 viability: counter-screen for TGF-b inhibitors: cytotoxicity in HepG2 cells; HepG2 CAGA-GFP viability, ATP luminescence, 18 h; Potency, µM (highest dose often 46.1 µM), hits mostly cytotoxic; actives 0.76% (n = 410,000); AID 588856
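CellTiter-Glo luminescence gave cytotoxicity after 18 hours at 37 degrees C. The cells were HepG2 CAGA-GFP in 1% FBS DMEM, stimulated with 500 pg/mL TGF-beta after compound addition. %Activity was normalised to no-cell wells (complete cell-killing) and DMSO (no toxicity), and curves were fitted and classified.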
Hits are given with their value; 0 = inactive; ? = inconclusive; - = no result shown; ! = not active in a repeat; [ ] = dose if it differs, or a comment. A selection: hits, their analogues and other compounds. The true share with any hit is near 18%. Unless noted, calls follow the shape of the dose curve; as a rule, active = well fitted curve in the direction sought with a large enough effect; inconclusive = small, poorly fitted or top-dose-only effect, or another doubt; inactive = no such curve, though single readings can be large; an effect the other way counts as inactive or inconclusive.

SMILES	IL1B secr inh	TDP1 block	TGFb SMAD3 inh	TDP1 cell noCPT	TDP1 cell CPT	HepG2 viability
CCOC(=O)C(=O)N1c2ccccc2C(N(C(=O)C(=O)OCC)c2ccccc2)CC1C (stereo unspecified)	0	0	0	?	0	0
CCOC(=O)c1ccc(NC(=O)c2cnc(N3CCCC3)nc2C)cc1	-	0	0	?	?	0
Cc1ccccc1NC1=C(Cl)C(=O)OC1OC(=O)c1ccccc1C (stereo unspecified)	-83	0	0	?	?	0
COc1cc(C(CC(=O)N2CCOCC2)c2c(OC)cc(OC)c3ccc(=O)oc23)cc(OC)c1OC (stereo unspecified)	0	0	0	0	0	0
CCNC(=O)C1CCN(S(=O)(=O)c2ccc3c(c2)CCCN3C(C)=O)CC1	-	0	0	0	0	0
COc1ccccc1-c1c(C(F)(F)F)oc2cc(OC(=O)c3ccccc3[N+](=O)[O-])ccc2c1=O	0	0	0	26µM	?	0
CCc1ccc(NC(=O)C2CCN(S(=O)(=O)c3ccc4c(c3)CC(C)N4C(C)=O)CC2)cc1 (stereo unspecified)	0	-	?	10µM	16µM	0
CCCNC(=O)N1CCC(c2nc3ccccc3s2)CC1	0	-	0	0	0	0
CC(C)CCn1c(=O)c2cccnc2n(CC(=O)Nc2ccccc2)c1=O	-	0	0	?	?	0
O=C(CN1CCCCC1)Nc1nc(-c2ccccc2)cs1	0	-	0	?	0	0
COC(=O)c1ccc(Cn2c(SCC(=O)NCc3ccccc3)nc3ccccc32)cc1	-	0	0	23µM	21µM	0
Cc1ccc2c(c1)CN(CCNC(=O)c1cc3ccccc3oc1=O)CC(C)O2 (stereo unspecified)	-	-	-	0	0[9.04 µM]	-
CC(C)c1ccc(CN2CCC2(C)C(=O)Nc2ccc3c(c2)OCO3)cc1 (stereo unspecified)	0	-	?	8.2µM	?	0
O=C(CCCCn1c(=O)c2ccccc2n(CC(=O)Nc2ccc(F)cc2)c1=O)NCc1ccco1	0	0	0	?	9.2µM	0
COC(=O)c1sccc1NC(=O)Nc1cccc([N+](=O)[O-])c1	0	0	0	0	0	0
CC12CC3OC3CC1CCC1C2CCC2(C)C1CCC21OCCO1 (stereo unspecified)	0	-	0	?	?	0
COCCn1c(=O)c(CCc2ccccc2)nc2cnc(Nc3ccccc3)nc21	-	-	-	0	0	-
COc1ccccc1CN(C)C(=O)C(NC(=O)Cc1cccc2ccccc12)C(C)C (stereo unspecified)	-62	0	0	23µM	?	0
CCCCn1c(N)c(N(CCC(C)C)C(=O)c2ccc([N+](=O)[O-])s2)c(=O)[nH]c1=O	0	0	?	?	23µM	0
COc1cc(CN2C[C@@H](CO)O[C@@H](n3cnc4c(N(C)C(C)C)ncnc43)C2)cc(OC)c1OC	0	-	0	0	0	0
CCCCN(C)c1c(C)nc2ccc(C(=O)NCc3ccc(OC)cc3)cn12	?	-	0	13µM	13µM	0
Cc1ccc2nc(CNC(=O)c3cc(NC(=O)c4ccccc4)cc4ncn(C5CCCC5)c34)cn2c1	-	-	-	0	0	-
CSc1nsc(SCC(=O)N2CCN(c3ccccc3)CC2)n1	0	0	?	?	0	0
COC(=O)[C@@H]1C[C@H](NC(=O)c2ccccn2)CN1Cc1cccc2ccccc12	-	-	-	0	0[9.04 µM]	-
CN(C)S(=O)(=O)c1ccc(C(=O)Nc2cc3c(cc2C(=O)O)OCCCO3)cc1	0	0	0	0	0	0
SMILES	IL1B secr inh	TDP1 block	TGFb SMAD3 inh	TDP1 cell noCPT	TDP1 cell CPT	HepG2 viability
COc1cccc(C2=NOC(C(=O)NCc3ccco3)C2)c1 (stereo unspecified)	0	0	0	13µM	9.2µM	0
c1ccc(-c2cn(CC3CCCCC3)nn2)cc1	0	-	0	12.6µM!	?	0
CC1=NN(C(=O)c2ccoc2C)C(O)(C(F)(F)F)C1 (stereo unspecified)	0	0	0	2.3µM	2.9µM	0
COc1ccccc1NC(=O)CC(c1ccc(OC(C)C)cc1)c1ccccc1OC (stereo unspecified)	0	0	0	21µM	16µM	0
Cc1cc(OCCn2cc(/C(N)=N/O)c3ccccc32)ccc1Cl	0	0	?	?	26µM	0
CCN1CCN(c2cc(C)c3cc(NC(=S)N4CCCC4)ccc3n2)CC1	0	0	0	0	0	0
COc1cccc(CNC(=O)CCC2CCCN(C(=O)c3csc(C(C)C)n3)C2)c1 (stereo unspecified)	0	0	0	?	?	0
CCOc1ccccc1NC(=O)CSc1ccc2nc(-c3ccccc3)cn2n1	-	0	0	21µM	?	0
O=[N+]([O-])c1cccc(S(=O)(=O)c2ccc(N3CCCCC3)c([N+](=O)[O-])c2)c1	0	0	?	25.9µM	?	0
Cc1ccc(N(CN2CCCC2=O)C(=O)c2ccc(C)c(C)c2)cc1	0	0	0	7.3µM	8.2µM	0
O=C(COC(=O)c1n[nH]c2ccccc12)Nc1ccc(S(=O)(=O)N2CCCC2)cc1	0	0	0	21µM	23µM	0
CC(=O)Nc1ccc(CN(C)c2c(C)nc3ccc(C(=O)NC4CCN(Cc5ccccc5)CC4)cn23)cc1	0	-	0	?	?	0
CCOc1nc(NCCO)nc(Nc2cc(Cl)ccc2OC)n1	0	0	0	?	?	0
CC1CCN(Cc2ccc(-c3nnn(CC(=O)Nc4ccccc4Cl)n3)cc2)CC1	0	0	0	21µM	16µM	0
Cc1nc2cc(NC(=O)[C@@H]3C[C@@H](Sc4ccccn4)CN3Cc3cccc(Cl)c3)ccc2s1	-	-	-	0	0[9.04 µM]	-
CN(C)c1ccc(C=c2c3ccccc3n3c2c2c([n+]3C)CCCC2)cc1	-111	-	2.5µM	0.33µM	0.41µM	0
CCOc1ccccc1NC(=O)COc1coc(CN2CCc3ccccc3C2)cc1=O	0	0	0	13µM	?	0
COc1ccc(CNC(=O)c2ccc(S(=O)(=O)NCc3ccco3)cc2)cc1	0	0	0	0	?	0
CCc1ccc(/C=C2\SC(=S)N(CCCC(=O)Nc3ccccn3)C2=O)cc1	0	0	?	?	?	0
C=CCNC(=S)N/N=C/c1ccc(C)cc1C	0	0	?	5.17µM	5.17µM	0
CCOC(=O)C1=C(COC(=O)c2nc(Cl)ccc2Cl)NC(=O)NC1C (stereo unspecified)	0	0	0	0	0	0
CC(=O)Nc1ccc(S(=O)(=O)N2CCN(C(=O)Cc3ccccc3)CC2)cc1	0	0	0	?	12µM	0
CCN(C(=O)CSc1nnc(Cn2nnc3ccccc32)o1)c1nc(-c2ccccc2)cs1	0	0	0	?	23.1µM	0
CCCN1CNc2c(c(=O)[nH]c(=S)n2CCc2ccsc2)C1	-	0	-	?	0	-
CC(=O)N1c2ccc(S(=O)(=O)N3CCCC(C(=O)NCc4ccccc4)C3)cc2CC1C (stereo unspecified)	0	-	0	?	0	0
CCCCc1ccc(NC(=O)Cn2c(=O)c(N3CCCCC3)c(N)n(C)c2=O)cc1	0	0	0	?	?	0
